Shown are actives, neighbours in structure and some others; about 19% of the full set was active somewhere.
HT1080 IDH1KD tx = toxicity to HT-1080 IDH1 knockdown cells (counter line); HT-1080 IDH1 knockdown viability, ATP luminescence, 48 h; actives 2% (n = 360,000); Potency, µM (highest dose often 46.1 µM), for the others: at the highest dose activity, negative = toxicity, actives largely listed as cytotoxic; AID 686971;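 note: 0% = DMSO wells and -100% = cell-free medium wells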
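CellTiter-Glo luminescence after 48 h compound exposure at 37 degrees C of IDH1-knockdown HT-1080 cells in 5% FBS RPMI. %Activity scaled between DMSO wells and cell-free media wells, with curves fitted and assigned curve classes.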
KB-V1 MDR tox = KB-V1 MDR subline cytotoxicity. KB-V1 MDR cells viability, CellTiter-Glo, 72 h. actives 3.4% (n = 400,000). Potency, µM (doses to about 46.1 µM), most hits filed as cytotoxic. AID 1347076; note: nearly all actives have a fitted effect of over 60% in size
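KB-V1 cells (P-gp-expressing MDR subline of KB-3-1) in phenol-red-free DMEM with 10% FBS were exposed to library compounds over a concentration series for 72 h at 37 degrees C. Viability read by CellTiter-Glo luminescence; concentration-effect curves fitted after normalization.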
TDP1 cell CPT = growth inhibition of DT40 Tdp1-/-;hTDP1 cells with camptothecin (screen for TDP1 inhibitors) | chicken DT40 Tdp1-/-;hTDP1 cells + 20 nM CPT, ATP luminescence, 48 h | Potency, µM (titrated, usually from 46.2 µM), without a hit: at the top dose activity change, negative = growth inhibition, usual class: inhibitors | actives 12% (n = 420,000); note: nearly all actives have a fitted effect of over 55% in size
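Chicken DT40 Tdp1-/- cells stably complemented with human TDP1 were seeded at 400 cells/well in medium containing 20 nM camptothecin, exposed to pin-transferred compounds, and grown at 37 °C for at least 48 hr. Viability was read as ATP luminescence.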
KB-3-1 tox = kills parental KB-3-1 adenocarcinoma cells; KB-3-1 viability, CellTiter-Glo ATP luminescence, 72 h; Potency, µM (series often up to 46.1 µM), most hits filed as cytotoxic; actives 1.4% (n = 400,000); AID 1347075; note: nearly all actives have a fitted effect of over 60% in size
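Viability of parental KB-3-1 cells, measured by CellTiter-Glo luminescence, followed a 72 h incubation at 37 °C with pinned compounds in phenol-red-free DMEM containing 10% FBS.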
TDP1 cell noCPT = qHTS for Inhibitors of human tyrosyl-DNA phosphodiesterase 1 (TDP1): qHTS in cells in absence of CPT; DT40 Tdp1-/- hTDP1 cells, no CPT, ATP luminescence, 48 h; Potency, µM (highest dose often 46.2 µM), without a hit: at the top dose activity change, negative = growth inhibition, most hits filed as inhibitors; actives 15% (n = 420,000); note: nearly all actives have a fitted effect of over 55% in size
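Chicken DT40 Tdp1-/- cells complemented with human TDP1, screened without camptothecin (DMSO vehicle only), 400 cells/well. Compounds pin-transferred, cells incubated at 37 °C for at least 48 hr. Growth read as ATP-dependent luminescence (CellTiter-Glo, 30 min at RT).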
HT1080-NT tox = kills 2HG-producing HT-1080-NT fibrosarcoma cells; AID 686970; Potency, µM (top dose mostly 46.1 µM), inactives show top-dose activity, negative = less viability, actives largely listed as cytotoxic; actives 1.6% (n = 360,000); HT-1080-NT fibrosarcoma viability, CellTiter-Glo ATP luminescence, 48 h;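 note: NT is the 2HG producing partner of a matched IDH1 knockdown line; 0% = DMSO-treated cells and -100% = media-only wells without cells; nearly all actives have a fitted effect of over 55% in size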
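Fibrosarcoma NT cells, 750 per well in 5% FBS RPMI, were exposed to compound for 48 hours. Viability: CellTiter-Glo luminescence.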
An asterisk follows results filed as active; i = inactive; u = inconclusive; x = no result shown; [ ] = remark or other dose. Calls come from the whole dose curve; as a rule, active = well fitted curve in the direction sought with a large enough effect; inconclusive = small, poorly fitted or top-dose-only effect, or another doubt; inactive = no such curve, though single readings can be large; an effect the other way counts as inactive or inconclusive. Unless noted, % is set by controls: 0 for no effect and ±100 for the full control effect; potency is the fitted concentration of half-maximal effect.

SMILES	HT1080 IDH1KD tx	KB-V1 MDR tox	TDP1 cell CPT	KB-3-1 tox	TDP1 cell noCPT	HT1080-NT tox
CCCSc1nnc2c(n1)OC(CC)N(C(C)=O)c1ccccc1-2 (centres undefined)	x	i	-18%	i	-21%	x
Cc1ccc(Nc2sc(C(=O)c3ccccc3)c(N)c2S(=O)(=O)c2ccccc2)c(C)c1	x	i	u	i	15µM*	x
COC(=O)c1ccccc1NC(=O)c1sc2nc(C)cc(C)c2c1NC(=O)c1ccccc1Cl	x	i	x	u	x	x
Cc1ccc(C)c(CN2C(=O)c3ccccc3S(=O)c3ccc(C(=O)N(C)Cc4ccccc4)cc32)c1 (centres undefined)	x	i	18µM*	i	u	x
CCCN(CCC)CCNC(=O)Cn1ncc2c([nH]c3ccc(C)cc32)c1=O	x	i	-5%	i	-8%	x
Cn1ccnc1Sc1cc(NCCCO)c([N+](=O)[O-])c2nonc12	u	i	3.3µM*	i	5.2µM*	4.1µM*
CN1CCN(c2ncncc2-c2ccc(N(C)C)cc2)CC1	x	x	u	x	-10%	x
COc1ccc(CCN2C(=O)N(c3ccc(F)cc3)C(=O)C2CC(=O)Nc2ccc(F)c(F)c2)cc1 (centres undefined)	x	i	12µM*	i	21µM*	x
COc1cccc(C(=O)NCC2Cc3c(F)ccc(-c4ncccn4)c3O2)c1OC (centres undefined)	x	x	-7%[9.04 µM]	x	u	x
CC(C)C#Cc1cnc2c(c1)C(=O)N([C@@H](C)CO)C[C@@H](C)[C@H](CN(C)Cc1cccc(F)c1)O2	-22%	i	u	i	u	-25%
COc1cc(/C=N/NC(=O)CCn2cnc(-c3ccccc3)c2-c2ccccc2)ccc1O	u	i	u	i	18µM*	16µM*
Cc1nc(Nc2cccc(F)c2)c2oc3ccccc3c2n1	-22%	i	u	i	u	-14%
CCOC(=O)c1cnc2c(OC)cccc2c1Nc1cccc(O)c1	x	13µM*	x	u	x	x
CN(C)c1ccc(NC(=O)Cn2nnc3sc4c(c3c2=O)CCC(C(C)(C)C)C4)cc1 (centres undefined)	x	i	u	i	u	x
CC1CCN(c2oc(-c3cccc4ccccc34)nc2C#N)CC1	-24%	i	-20%	i	-19%	-5%
COc1ccccc1-c1nccc(-n2ccnc2)n1	x	x	2%	x	-9%	x
COc1cc(/C=N/NC(=O)c2cccc3ccccc23)ccc1OCC(N)=O	-1%	i	u	i	5.8µM*	-8%
CCCCCCC#Cc1cncc(C(=O)NNC(=O)Nc2cc(Cl)cc(Cl)c2)c1	21µM*	u	-4%	i	u	u
COc1ccc(NC(=O)C2=C(C)Nc3ncnn3C2c2ccc(O)cc2)cc1 (centres undefined)	x	u	3%	i	9%	x
Cn1c(=O)c(-c2cccs2)nc2cnc(N3CCOCC3)nc21	x	x	9%	x	27%	x
Cc1ccc(NC(=O)CN(C)C(=O)Cn2ncc(Cl)c(Cl)c2=O)cc1	21µM*	u	3.3µM*	u	2.6µM*	u
COc1cccc(NC(=O)c2cc3c(-c4ccc(Cl)cc4)nn(C)c3s2)c1	x	i	u	i	15µM*	x
CCOC(=O)Cn1c(CN(C)Cc2ccccc2)nc2c1c(=O)n(C)c(=O)n2C	-16%	i	9.2µM*	i	12µM*	-6%
CN(C)c1nccc(Nc2ccccc2)c1C#N	12%[9.24 µM]	i	u	i	21µM*	11%

Assay outcomes deposited in PubChem by National Center for Advancing Translational Sciences (NCATS).
